Results from paper PMC11006913.
Positions count from the first letter of the chain named.

Assays:
Assay in all cases: PBM; 200 nM protein, PBS
Details in all cases: dsDNA, one strand shown
[1] = target: T1, SIX6 (Homo sapiens, UniProt O95475 114-200, L167I)
T1 sequence: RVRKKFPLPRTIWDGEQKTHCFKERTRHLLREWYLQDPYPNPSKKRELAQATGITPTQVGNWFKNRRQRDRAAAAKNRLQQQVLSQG

[2] = target: T2, SIX6 (Homo sapiens, UniProt O95475 114-200, L143V)
T2 sequence: T1 sequence with L30V, I54L

[3] = target: T3, SIX6 (Homo sapiens, UniProt O95475 114-200, H141N)
T3 sequence: T1 sequence with H28N, I54L

[4] = target: T4, SIX6 (Homo sapiens, UniProt O95475 114-200, T165P)
T4 sequence: T1 sequence with T52P, I54L

[5] = target: T5, SIX6 (Homo sapiens, UniProt O95475 114-200, L167M)
T5 sequence: T1 sequence with I54M

[6] = target: T6, SIX6 (Homo sapiens, UniProt O95475 114-200, L143M)
T6 sequence: T1 sequence with L30M, I54L

[7] = target: T7, SIX6 (Homo sapiens, UniProt O95475 114-200, L143I)
T7 sequence: T1 sequence with L30I, I54L

[8] = target: T8, SIX6 (Homo sapiens, UniProt O95475 114-200, T165G)
T8 sequence: T1 sequence with T52G, I54L

[9] = target: T9, SIX6 (Homo sapiens, UniProt O95475 114-200, T139Q)
T9 sequence: T1 sequence with T26Q, I54L

[10] = target: T10, SIX6 (Homo sapiens, UniProt O95475 114-200, T165A)
T10 sequence: T1 sequence with T52A, I54L

[11] = target: T11, SIX6 (Homo sapiens, UniProt O95475 114-200, L167V)
T11 sequence: T1 sequence with I54V

[12] = target: T12, SIX6 (Homo sapiens, UniProt O95475 114-200)
T12 sequence: T1 sequence with I54L

[13] = target: T13, SIX6 (Homo sapiens, UniProt O95475 114-200, T165I)
T13 sequence: T1 sequence with T52I, I54L

[14] = target: HOXA2 (Homo sapiens, UniProt O43364 129-215, R185T)
HOXA2 (Homo sapiens, UniProt O43364 129-215, R185T), sequence (O43364 129-215 R185T): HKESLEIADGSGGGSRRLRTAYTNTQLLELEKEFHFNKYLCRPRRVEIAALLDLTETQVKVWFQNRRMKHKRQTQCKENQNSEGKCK

[15] = target: HOXA2 (Homo sapiens, UniProt O43364 129-215, R185K)
HOXA2 (Homo sapiens, UniProt O43364 129-215, R185K), sequence (O43364 129-215 R185K): as the sequence (O43364 129-215 R185T) above, with T57K counted along it

[16] = target: HOXA2 (Homo sapiens, UniProt O43364 129-215, Y150S)
HOXA2 (Homo sapiens, UniProt O43364 129-215, Y150S), sequence (O43364 129-215 Y150S): as the sequence (O43364 129-215 R185T) above, with Y22S, T57R counted along it

[17] = target: HOXA2 (Homo sapiens, UniProt O43364 129-215)
HOXA2 (Homo sapiens, UniProt O43364 129-215), sequence (O43364 129-215): as the sequence (O43364 129-215 R185T) above, with T57R counted along it

Row | Sequence | binding signal [1] | binding signal [2] | binding signal [3] | binding signal [4] | binding signal [5] | binding signal [6] | binding signal [7] | binding signal [8] | binding signal [9] | binding signal [10] | binding signal [11] | binding signal [12] | binding signal [13] | binding signal [14] | binding signal [15] | binding signal [16] | binding signal [17]
1 | CCGGGCGC | 8.78 upbm affinity estimate (log intensity, higher = more binding, comparable within an allelic series) | 8.67 upbm affinity estimate (log intensity, higher = more binding, comparable within an allelic series) | 8.71 upbm affinity estimate (log intensity, higher = more binding, comparable within an allelic series) | 8.75 upbm affinity estimate (log intensity, higher = more binding, comparable within an allelic series) | 8.72 upbm affinity estimate (log intensity, higher = more binding, comparable within an allelic series) | 8.66 upbm affinity estimate (log intensity, higher = more binding, comparable within an allelic series) | 8.69 upbm affinity estimate (log intensity, higher = more binding, comparable within an allelic series) | 8.73 upbm affinity estimate (log intensity, higher = more binding, comparable within an allelic series) | 8.6 upbm affinity estimate (log intensity, higher = more binding, comparable within an allelic series) | 8.69 upbm affinity estimate (log intensity, higher = more binding, comparable within an allelic series) | 8.69 upbm affinity estimate (log intensity, higher = more binding, comparable within an allelic series) | 8.66 upbm affinity estimate (log intensity, higher = more binding, comparable within an allelic series) | 8.72 upbm affinity estimate (log intensity, higher = more binding, comparable within an allelic series) |  |  |  | 
2 | CTCCGCCC | 8.91 upbm affinity estimate (log intensity, higher = more binding, comparable within an allelic series) | 8.91 upbm affinity estimate (log intensity, higher = more binding, comparable within an allelic series) | 8.92 upbm affinity estimate (log intensity, higher = more binding, comparable within an allelic series) | 8.95 upbm affinity estimate (log intensity, higher = more binding, comparable within an allelic series) | 8.94 upbm affinity estimate (log intensity, higher = more binding, comparable within an allelic series) | 8.89 upbm affinity estimate (log intensity, higher = more binding, comparable within an allelic series) | 8.86 upbm affinity estimate (log intensity, higher = more binding, comparable within an allelic series) | 8.87 upbm affinity estimate (log intensity, higher = more binding, comparable within an allelic series) | 8.89 upbm affinity estimate (log intensity, higher = more binding, comparable within an allelic series) | 8.96 upbm affinity estimate (log intensity, higher = more binding, comparable within an allelic series) | 8.86 upbm affinity estimate (log intensity, higher = more binding, comparable within an allelic series) | 8.89 upbm affinity estimate (log intensity, higher = more binding, comparable within an allelic series) | 8.95 upbm affinity estimate (log intensity, higher = more binding, comparable within an allelic series) |  |  |  | 
3 | CTGCGGAC | 8.88 upbm affinity estimate (log intensity, higher = more binding, comparable within an allelic series) | 8.75 upbm affinity estimate (log intensity, higher = more binding, comparable within an allelic series) | 8.87 upbm affinity estimate (log intensity, higher = more binding, comparable within an allelic series) | 8.83 upbm affinity estimate (log intensity, higher = more binding, comparable within an allelic series) | 8.84 upbm affinity estimate (log intensity, higher = more binding, comparable within an allelic series) | 8.84 upbm affinity estimate (log intensity, higher = more binding, comparable within an allelic series) | 8.83 upbm affinity estimate (log intensity, higher = more binding, comparable within an allelic series) | 8.91 upbm affinity estimate (log intensity, higher = more binding, comparable within an allelic series) | 9.05 upbm affinity estimate (log intensity, higher = more binding, comparable within an allelic series) | 8.83 upbm affinity estimate (log intensity, higher = more binding, comparable within an allelic series) | 8.84 upbm affinity estimate (log intensity, higher = more binding, comparable within an allelic series) | 8.84 upbm affinity estimate (log intensity, higher = more binding, comparable within an allelic series) | 8.85 upbm affinity estimate (log intensity, higher = more binding, comparable within an allelic series) |  |  |  | 
4 | CGGGCCCC | 8.63 upbm affinity estimate (log intensity, higher = more binding, comparable within an allelic series) | 8.6 upbm affinity estimate (log intensity, higher = more binding, comparable within an allelic series) | 8.71 upbm affinity estimate (log intensity, higher = more binding, comparable within an allelic series) | 8.8 upbm affinity estimate (log intensity, higher = more binding, comparable within an allelic series) | 8.68 upbm affinity estimate (log intensity, higher = more binding, comparable within an allelic series) | 8.6 upbm affinity estimate (log intensity, higher = more binding, comparable within an allelic series) | 8.75 upbm affinity estimate (log intensity, higher = more binding, comparable within an allelic series) | 8.71 upbm affinity estimate (log intensity, higher = more binding, comparable within an allelic series) | 8.68 upbm affinity estimate (log intensity, higher = more binding, comparable within an allelic series) | 8.73 upbm affinity estimate (log intensity, higher = more binding, comparable within an allelic series) | 8.59 upbm affinity estimate (log intensity, higher = more binding, comparable within an allelic series) | 8.64 upbm affinity estimate (log intensity, higher = more binding, comparable within an allelic series) | 8.66 upbm affinity estimate (log intensity, higher = more binding, comparable within an allelic series) |  |  |  | 
5 | GTCCGGAC | 9.13 upbm affinity estimate (log intensity, higher = more binding, comparable within an allelic series) | 8.97 upbm affinity estimate (log intensity, higher = more binding, comparable within an allelic series) | 8.97 upbm affinity estimate (log intensity, higher = more binding, comparable within an allelic series) | 9.02 upbm affinity estimate (log intensity, higher = more binding, comparable within an allelic series) | 9.09 upbm affinity estimate (log intensity, higher = more binding, comparable within an allelic series) | 9.15 upbm affinity estimate (log intensity, higher = more binding, comparable within an allelic series) | 9.08 upbm affinity estimate (log intensity, higher = more binding, comparable within an allelic series) | 9.27 upbm affinity estimate (log intensity, higher = more binding, comparable within an allelic series) | 9.2 upbm affinity estimate (log intensity, higher = more binding, comparable within an allelic series) | 9.14 upbm affinity estimate (log intensity, higher = more binding, comparable within an allelic series) | 9.17 upbm affinity estimate (log intensity, higher = more binding, comparable within an allelic series) | 9.13 upbm affinity estimate (log intensity, higher = more binding, comparable within an allelic series) | 9.13 upbm affinity estimate (log intensity, higher = more binding, comparable within an allelic series) | 7.42 upbm affinity estimate (log intensity, higher = more binding, comparable within an allelic series) | 10.6 upbm affinity estimate (log intensity, higher = more binding, comparable within an allelic series) | 10.6 upbm affinity estimate (log intensity, higher = more binding, comparable within an allelic series) | 7.3 upbm affinity estimate (log intensity, higher = more binding, comparable within an allelic series)
6 | CGTCGCGC | 9.07 upbm affinity estimate (log intensity, higher = more binding, comparable within an allelic series) | 9.04 upbm affinity estimate (log intensity, higher = more binding, comparable within an allelic series) | 9.11 upbm affinity estimate (log intensity, higher = more binding, comparable within an allelic series) | 9.07 upbm affinity estimate (log intensity, higher = more binding, comparable within an allelic series) | 9 upbm affinity estimate (log intensity, higher = more binding, comparable within an allelic series) | 9.11 upbm affinity estimate (log intensity, higher = more binding, comparable within an allelic series) | 9.05 upbm affinity estimate (log intensity, higher = more binding, comparable within an allelic series) | 9.08 upbm affinity estimate (log intensity, higher = more binding, comparable within an allelic series) | 9.27 upbm affinity estimate (log intensity, higher = more binding, comparable within an allelic series) | 9.17 upbm affinity estimate (log intensity, higher = more binding, comparable within an allelic series) | 8.92 upbm affinity estimate (log intensity, higher = more binding, comparable within an allelic series) | 9.06 upbm affinity estimate (log intensity, higher = more binding, comparable within an allelic series) | 8.97 upbm affinity estimate (log intensity, higher = more binding, comparable within an allelic series) | 7.22 upbm affinity estimate (log intensity, higher = more binding, comparable within an allelic series) | 10.4 upbm affinity estimate (log intensity, higher = more binding, comparable within an allelic series) | 10.5 upbm affinity estimate (log intensity, higher = more binding, comparable within an allelic series) | 7.41 upbm affinity estimate (log intensity, higher = more binding, comparable within an allelic series)
